# From PubChem BioAssay
# HSF1 activator – increases HSF-1 driven luciferase reporter signal; NIH3T3-HGL HSF-1 luciferase reporter, MG132, 8 h; 100% = twice DMSO control signal; activation, % at 9 µM; 300,000 tested, 1.7% active;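 active means mean replicate activation of at least 50% with a set share of replicates each reaching 50%; inconclusive means only one of those two conditions met; inactive means mean below 50% and too few replicates reaching it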;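 further: 0% = median of the neutral control wells and 100% = twice that signal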
# esBAF inh – SWI/SNF esBAF complex inhibition; mouse ES cells, Bmi1-luciferase knock-in reporter, 24 h; 100% = twice the neutral-well signal; reporter increase, % at 12.5 µM; 350,000 tested, 2% active; in the data active means activation above about 40%; inconclusive means no clear call, values can overlap the other calls;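 further: 0% = median of the plate's neutral control wells and 100% = double that signal; a rise in the Bmi1 reporter signal indicates esBAF inhibition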
# Vif imaging – inhibitors of HIV Vif; HEK293T cells, Vif self-association by quenched fluorescence, imaging, 24 h; inhibition, % at 7.49 µM; 340,000 tested, 0.35% active; in the data active means inhibition above about 50%, passing the limit was not always enough; inconclusive means no clear call, values can overlap the other calls; inactive means below about 31%
# HSF1 inh – HSF1 inhibition | NIH3T3-HGL HSE-luciferase, MG132-induced, luminescence 8 h; active compounds read low | activity change, negative = inhibition, % at 7.5 µM (by protocol) | 300,000 tested, 0.77% active | AID 2098;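 active means more than half of replicate wells show activity change below -50%, luminescence cut by over half; inconclusive means some wells, but at most half, below -50%; inactive means no replicate well below -50%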;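 further: luciferase reports HSF-1 transcriptional activity via heat shock element; 0% = median of DMSO wells and -100% = zero luminescence signal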
# An asterisk follows results filed as active; i = inactive; u = inconclusive; x = no result shown. A selection: hits, their analogues and other compounds. The true share with any hit is near 3.4%.
SMILES,HSF1 activator,esBAF inh,Vif imaging,HSF1 inh
CCN(CC)S(=O)(=O)c1cc(C(=O)Nc2cc(C)on2)ccc1Cl,-70,-2,-11,-61*
Nc1nc(Br)c2c(F)cccc2c1-c1ccc(Cl)cc1,149*,-4,x,114
COc1ccc(NC(=O)c2ccc(NC(=O)c3ccncc3)cc2)cc1,-12,-2,0,-3
Cc1ccccc1-c1ccc([C@H]2[C@@H](CO)N3CCCCN(C(=O)c4cccnc4)C[C@@H]23)cc1,x,-3,x,x
CN(Cc1ccccc1)c1nc2c(c(=O)[nH]c(=O)n2C)n1Cc1ccccc1Cl,78*,0,-5,29
COc1ccc(-c2cnnc(N/N=C/c3ccc(O)c(O)c3)n2)cc1,-15,x,-4,-5
COc1ccc(S(=O)(=O)N(C)C[C@H]2OCCCC[C@H](C)Oc3ccc(NC(=O)Nc4cccc5ccccc45)cc3C(=O)N([C@H](C)CO)C[C@H]2C)cc1,x,4,x,x
Cc1nc(NC(=O)CSc2ccc(-c3nc4ccccc4[nH]3)cn2)sc1C,28,x,x,2
Cc1ccc(NC(=O)[C@@H](C)NC(=O)[C@@H]2Cc3ccccc3CN2)cc1,-64,27,-4,-55*
COc1cccc(C(=O)Nc2ccc3c(c2)C(=O)N(C)[C@H]2CC[C@H](CC(=O)NCc4ccccc4F)O[C@H]2CO3)c1,x,-2,x,x
Cc1ccccc1OCC(=O)Nc1ccc(N2CCN(S(C)(=O)=O)CC2)cc1,39,x,-4,5
C[C@@H]1CN([C@@H](C)CO)C(=O)c2cc(C3=CCCCC3)cnc2O[C@@H]1CN(C)C(=O)c1ccncc1,x,3,x,x
C[C@@H]1CN([C@H](C)CO)C(=O)c2cc(-c3cccc(C#N)c3)cnc2O[C@H]1CN(C)Cc1cccnc1,x,1,x,x
C[C@@H]1CCCCO[C@@H](CN(C)C(=O)c2ccncc2)[C@H](C)CN([C@@H](C)CO)C(=O)c2cc(NS(=O)(=O)c3cn(C)cn3)ccc2O1,x,0,x,x
COc1ccccc1/C=C/C(=O)NCC(=O)N/N=C/c1cc(Br)ccc1OC,59*,x,2,22
N#CCCCC#Cc1ccc2c(c1)COc1c3ccccc3nn1-2,-69,-70,-6,-64*
Cc1cc(NCCN2CCOCC2)n2nc(C)c(-c3ccc(Cl)cc3)c2n1,65*,-6,5,31
COCC1CCCN(C(=O)c2cc(COc3ccc(C(C)=O)cc3)on2)C1 (centres undefined),47,70*,-10,41
Nn1c(Cc2ccccc2)nc2ccccc2c1=O,4,-9,-1,-3
C=CCOn1c(=O)c(-c2ccccc2)[n+]([O-])c2ccccc21,11,1,-1,6
CCS(=O)(=O)N[C@H]1CC[C@H](CC(=O)NCc2ccc(F)cc2)O[C@H]1CO,x,2,x,x
COc1cccc2cc(-c3cn4ccc(C)cc4n3)c(=O)oc12,42,105*,0,16
COc1cccc2cc(C(C)=O)oc12,4,-2,3,5
c1ccc(-c2nc3ccccc3s2)nc1,58*,11,2,31
COC(=O)c1cc(Nc2cc(C)c3c(O)cccc3n2)cc(C(=O)OC)c1,-4,0,-4,-5
SMILES,HSF1 activator,esBAF inh,Vif imaging,HSF1 inh
COc1ccc(C(=O)CC(=O)c2ccccc2)cc1,48,70*,9,23
C/C(=N\NC(=O)c1ccc(CN2CCOCC2)cc1)c1ccc(NC(=O)c2ccccc2)cc1,19,66*,17,18
O=C(NCc1ccccc1)c1ccc(Cl)c(S(=O)(=O)N2CCCC2)c1,x,-6,-7,x
CCCc1ccc(OCc2nc(-c3ccc(NC(=O)c4cccs4)cc3)no2)cc1,58*,x,2,43
CCN1C(=S)SC(=O)C1=C1C=C(C)N(Cc2ccco2)C(C)=C1,-59,72*,i,-54*
Cc1ccc(C(=O)CN2C(=O)c3ccccc3S2(=O)=O)cc1,-76,x,-2,-75*
O=C(NC(=S)Nc1ccc(Cl)cn1)C(c1ccccc1)c1ccccc1,7,x,x,8
CNC[C@@H]1OCCCC[C@H](C)Oc2ccc(NC(=O)C3CCCCC3)cc2C(=O)N([C@@H](C)CO)C[C@@H]1C,x,-2,x,x
N=c1n(N)c2ccccc2n1CC(=O)c1ccc(Br)cc1,-4,52*,-7,9
COc1ccc(N2CCN(CCCNC(=O)C(=O)c3c(C)n(C)c4ccccc34)CC2)cc1,10,1,54*,-9
O=c1c2cc(N3CCOCC3)ccc2[nH]c(=S)n1Cc1ccccn1,67*,x,0,28
CCCNC(=O)c1c(CSc2ccc(Cl)cc2)noc1C(=O)NCc1ccccc1,54*,-2,-5,25
Cc1ccc(O)c(-n2nc3ccccc3n2)c1,37,43*,3,7
C=CCn1c(C)nc2c(sc3nc4c(cc32)COC(C)(C)C4)c1=O,53*,x,9,31
